About 83,000 compounds went through this panel and 20% of them were active in at least one assay; those are over-represented in the sample as a whole.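 Growth was measured after 48 h exposure to one concentration of compound in 96-well plates. Values under 10 count as active.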 Values without a mark were called inactive. Active and inactive are the calls of the source.
Legend:
Test in all cases: NCI-60 one-dose screen, 48 h (100 = growth as untreated, 0 = no growth, -100 = all killed)
Details in all cases: 10 µM
[1] = tested on: T-47D breast
[2] = tested on: BT-549 breast
[3] = tested on: SW-620 colon
[4] = tested on: MCF7 breast
[5] = tested on: HCT-116 colon
[6] = tested on: HCC-2998 colon
[7] = tested on: KM12 colon
[8] = tested on: MDA-MB-435 melanoma

SMILES | growth [1] | growth [2] | growth [3] | growth [4] | growth [5] | growth [6] [%] | growth [7] [%] | growth [8] [%]
COc1ccc(Cc2cnc(N)nc2N)cc1OC | 101% | 106% | 98.7% | 100% | 99.8% | 105 | 110 | 
O=C(N/N=C/c1cc([N+](=O)[O-])ccc1O)c1cccc2ccccc12 | 28.3% | 45.2% | 47.7% | 16.5% | 18.4% | 52.4 | 56.1 | 
COc1ccc(-c2n[nH]nc2-c2cc(OC)c3c(c2OC)OCO3)cc1 | 27.9% | 16.8% | 19.4% | 27.7% | 25.6% | 39.6 | 31.9 | 
COc1cccc(CNc2cccc3cn[nH]c23)c1O | 89.1% | 104% | 99.1% | 71.5% | 102% | 107 | 99 | 
CC(C)(C)OC(=O)CN1CCc2c(sc3ncnc(N/N=C/c4ccccc4Br)c23)C1 | 47.3% | 82.9% | 60.6% | 3.49% (active) | 48.7% | 76.3 | 80 | 
Cc1ccc(/C=C2/C(=O)N(C)c3ccc(S(=O)(=O)Nc4ccc(C(C)(C)C)cc4)cc32)s1 | 80.5% | 97.1% | 96.7% | 72.4% | 55.4% | 87.8 | 82.4 | 
Cc1cc(Cl)ccc1Nc1nc(C(F)(F)F)ccc1C(=O)N/N=C/c1c(Cl)cccc1Cl | -13.3% (active) | -15% (active) | 6.12% (active) | 7.7% (active) | 1.5% (active) | 19.5 |  | 
CN1CCN(CC(=O)Nc2cccc(-n3cc(-c4ccncc4)c(-c4ccc(Cl)c(O)c4)n3)c2)CC1 | 61.3% | 36.6% | 20.8% | 15.2% | 17.3% | 85.6 | 26.1 | 
CSc1nc(S(C)(=O)=O)nc2[nH]c(=O)[nH]c12 | 112% | 102% | 111% | 109% | 99.1% |  |  | 
C=CCn1c(SCC(=O)Nc2ccc(C(=O)/C=C/c3ccc(Cl)cc3)cc2)nnc1-c1cc(-c2ccccc2)nc2ccccc12 | 84.6% | 64.2% | 5.4% (active) | 12.2% | -22.9% (active) | 87.4 | 76.5 | 
CC(C)(C)c1nn(-c2ccccc2)c2c1CC1(CN2Cc2ccc(Cl)cc2)C(=O)c2ccccc2C1=O | 75.5% | 81.4% | 85.6% | 82.4% | 52.6% | 91.4 |  | 
CCN1CC(CCN2CCOCC2)C(C(c2ccccc2)c2ccccc2)C1=O (configuration not stated) | 99.6% | 109% | 106% | 97.9% | 114% | 105 | 117 | 
Cc1nn(-c2ccccc2)c2nc(Cl)c(C=O)c(-c3ccccc3)c12 | 83.5% | 86% | 72.1% | 90.6% | 4.57% (active) | 77.5 | 78.3 | 
CC(=O)Nc1ccc(S(=O)(=O)N/N=C(\C)c2ccc(C)cc2C)cc1 | 106% | 111% | 101% | 88.2% | 102% | 101 | 110 | 
Nc1nc(N)c(N)c(Nc2ccc(CCO)cc2)n1 | 102% | 99.9% | 94% | 105% | 104% | 106 | 101 | 
OC[C@H]1OC([S-])[C@H](O)[C@@H](O)[C@@H]1O.[Au+] (some centres not stated) | 85.5% | 87.1% | 101% | 72.8% | 99% | 112 | 114 | 
Nc1cc(-c2ccc(Cl)cc2)nn1-c1nc2ccccc2nc1Cc1ccccc1 | 85.5% | 90.5% |  | 85.3% | 72.8% | 94.8 |  | 86.8
CC(C)C1=C(O)C2=C(C(=O)C1=O)[C@@]1(C)CCCC(C)(C)[C@@H]1CC2 | 67.7% | 106% | 55.4% | 66.4% | 58% | 53.8 | 52 | 
COc1ccccc1-n1c(-c2sc(NC(C)=O)nc2C)n[nH]c1=S | 106% | 93.8% | 108% | 97.5% | 98.3% | 108 | 108 | 
CC(C)(C)OC(=O)CN1CCc2c(sc3ncnc(N/N=C/c4cccc5ccccc45)c23)C1 | 26.4% | 64.3% | 33.9% | -24.5% (active) | 26% | 44.1 | 53.1 | 
CCCCC1(O)CCCCC1 | 91.5% | 95.5% | 102% | 101% | 102% | 103 | 96.8 | 
CCn1cc(CNc2ccc(C(=O)Nc3ccc4ccccc4c3)cc2)c(C)n1 | 6.54% (active) | 9.81% (active) | 87.6% | 49% | 40.5% | 81.5 | 55.5 | 
c1ccc2c(c1)Cc1ccccc1N2CCN1CCCCC1 | 90.3% | 86.3% | 89.1% | 89.4% | 56.8% | 86 | 95.3 | 
Fc1ccc(C(c2ccc(F)cc2)C(Cl)Cl)cc1 | 110% | 95.5% |  | 98% | 96.8% |  |  | 107
O=C(CCCSc1nc(-c2ccccc2)cc(-c2ccc(Cl)cc2)n1)NO | 23.3% | 38.6% | 17.4% | 4.12% (active) | 11.9% | 12.7 | 24.7 | 
CCN1CCN(CCC(=O)Nc2cccc(-n3cc(-c4ccncc4)c(-c4ccc(Cl)c(OC)c4)n3)c2)CC1 | 38.8% | 39.2% | 10.3% | 15.5% | 5.22% (active) | 43.8 | 15.7 | 
COc1ccc(C(=O)CC(CC(=O)c2ccc(OC)cc2)c2c(C)nn(-c3ccccc3)c2Cl)cc1 | 109% | 92% | 102% | 95.4% | 88.9% | 109 | 98 | 

From PubChem BioAssay (NCI)
